Source: PubChem BioAssay (Tox21)
Where “and” joins values, the source holds several entries; their conditions need not be identical. Equal entries are not always repeated. A number with no mark means an inactive call. Inconclusive results are not listed. Entries that show only a call come without a potency. Calls of active or inactive are those of the source. Unless noted, calls come from the whole dose curve; as a rule, active = well fitted curve in the direction sought with a large enough effect in the repeat runs; inconclusive = weak or mixed curves; inactive = no such curve, though single readings can be large; an effect the other way counts as inactive or inconclusive.

Legend:
[1] = Human pregnane X receptor (PXR) small molecule agonists, qHTS cell viability counter screen (AID 1346977); note: nearly all actives have a fitted effect of over 50% in size; note: potency is the fitted concentration of half-maximal effect
How it was run: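 Measures live-cell protease fluorescence (CellTiter-Fluor) in PXR-Luc HepG2 cells treated 24hr with compounds at 37C. Cells had 5hr to attach before pin transfer of DMSO solutions.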

[2] = Caspase-3/7 induction in HepG2 cells by small molecules, qHTS assay (AID 1346978); note: nearly all actives have a fitted effect of over 15% in size
How it was run: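 Caspase-3/7 induction was measured by Caspase-Glo 3/7 luminescence (30 min, room temperature) after a 17 hr compound exposure of wild-type HepG2 cells seeded at 2,000 per well and pre-incubated 5 hr.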

[3] = Caspase-3/7 induction in CHO-K1 cells by small molecules, qHTS assay (AID 1346980); note: nearly all actives have a fitted effect of over 15% in size
How it was run: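 Luminescent Caspase-Glo 3/7 read (30min, room temperature) quantified apoptosis induction. Cells were wild-type CHO-K1, treated with compound for 17hr at 37 C and 5% CO2.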

[4] = Caspase-3/7 induction in HepG2 cells by small molecules, qHTS cell viability counter screen (AID 1346981); note: series mostly up to about 92 µM; nearly all actives have a fitted effect of over 30% in size
How it was run: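 Cell viability is measured as a cytotoxicity counter screen alongside the Caspase-Glo 3/7 readout in identical wells. Wild-type HepG2 cells are treated with test compounds for 16 hr at 37 C before CellTiter-Fluor addition and a 1-hr incubation.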

[5] = molecular target: Nuclear receptor subfamily 1 group I member 2 (Homo sapiens) (UniProt O75469); assay: Human pregnane X receptor (PXR) small molecule agonists, qHTS assay (AID 1346982); note: nearly all actives have a fitted effect of over 35% in size; note: potency is the fitted concentration of half-maximal effect
How it was run: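 Cells: HepG2 stably carrying PXR-Luc. Medium held 5% charcoal-stripped FBS. Compounds in DMSO added after 5 hr plating, incubated 24 hr, then luminescence quantified with ONE-Glo.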

[6] = molecular target: Acetylcholinesterase (Homo sapiens) (UniProt P22303); assay: Acetylcholinesterase (AChE) small molecule antagonists: colormetric cell-based qHTS assay (AID 1347395; calls by dose curve; note: nearly all actives have a fitted effect of over 30% in size; note: potency is the fitted concentration of half-maximal effect)
How it was run: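 Endogenous AChE of human neuroblastoma SH-SY5Y cells was measured with an Ellman-type DTNB/acetylthiocholine mix. Compound pretreatment lasted 30 min at 37 C; substrate reaction ran 90 min at 37 C.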

[7] = molecular target: Acetylcholinesterase (Homo sapiens) (UniProt P22303); assay: Acetylcholinesterase (AChE) small molecule antagonists: enzyme-based qHTS assay (AID 1347397; calls by dose curve; note: nearly all actives have a fitted effect of over 55% in size); settings: Potency: AChE enzyme activity inhibition
How it was run: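 Colorimetric DTNB readout of acetylthiocholine hydrolysis, 10 min at room temperature, after 30 min room-temperature exposure of 50 mU/mL recombinant human enzyme to compound; DMSO vehicle control.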

[8] = molecular target: Acetylcholinesterase (Homo sapiens) (UniProt P22303); assay: Acetylcholinesterase (AChE) small molecule antagonists: fluorescence cell-based qHTS assay (AID 1347398; calls by dose curve; note: nearly all actives have a fitted effect of over 50% in size; note: potency is the fitted concentration of half-maximal effect); settings: Potency: AChE activity
How it was run: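 Cellular AChE activity read as thiocholine from acetylthiocholine hydrolysis, detected by Thiolite Green fluorescence at 490/520 nm after 40 min at room temperature. Compounds were pre-incubated 30 min at 37 C on adherent SH-SY5Y cells.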

[9] = molecular target: Acetylcholinesterase (Homo sapiens) (UniProt P22303); assay: Acetylcholinesterase (AChE) small molecule antagonists: enzyme-based qHTS assay with human liver microsomes (AID 1347399; calls by dose curve; note: nearly all actives have a fitted effect of over 60% in size); settings: Potency: qHTS inhibition
How it was run: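 Recombinant human AChE (50 mU/mL in the enzyme mix) and human liver microsomes (0.25 mg/mL final) were preincubated with compound and NADPH (0.25 mg/mL final) for 30 min at 37 C. Acetylthiocholine/DTNB was then added; thiocholine was read colorimetrically after 10 min at room temperature.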

[10] = molecular target: Cytochrome P450 2C19 (Homo sapiens) (UniProt P33261); assay: Cytochrome P450 Family 2 Subfamily C Member 19 (CYP2C19) small molecule antagonists: luciferase reporter qHTS assay (AID 1671197); note: nearly all actives have a fitted effect of over 65% in size; note: potency is the fitted concentration of half-maximal effect
How it was run: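 Quantitative high-throughput screen of the Tox21 library using CYP2C19 with proluciferin substrate. Reaction: NADPH regeneration, 37C, 1 h, after 10 min compound preincubation at room temperature. Readout: luminescence.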

[11] = molecular target: Voltage-gated inwardly rectifying potassium channel KCNH2 (Homo sapiens) (UniProt Q12809); assay: Human Ether-a-go-go-Related Gene (hERG) channel small molecule antagonists: fluorescence cell-based qHTS assay (AID 1671200); note: nearly all actives have a fitted effect of over 50% in size; note: potency is the fitted concentration of half-maximal effect
How it was run: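 Quantitative HTS in hERG-U2OS cells: thallium entry through the channel reports activity, read as continuous 480/540 nm fluorescence over 2 min after stimulus addition.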

[12] = molecular target: Cytochrome P450 3A4 (Homo sapiens) (UniProt P08684); assay: Cytochrome P450 Family 3 Subfamily A Member 4 (CYP3A4) small molecule antagonists: luciferase reporter qHTS assay (AID 1671201); note: nearly all actives have a fitted effect of over 50% in size; note: potency is the fitted concentration of half-maximal effect
How it was run: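 Inhibition of CYP3A4 is measured as loss of light: the enzyme converts a proluciferin substrate to luciferin, detected luminescently. Reaction ran 1 h at room temperature with NADPH regeneration after a 10 min compound preincubation.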

[13] = molecular target: Cytochrome P450 2D6 (Homo sapiens) (UniProt P10635); assay: Cytochrome P450 Family 2 Subfamily D Member 6 (CYP2D6) small molecule antagonists: luciferase reporter qHTS assay (AID 1671196); note: nearly all actives have a fitted effect of over 50% in size; note: potency is the fitted concentration of half-maximal effect
How it was run: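 Enzyme and proluciferin substrate were first combined with test chemical for 10 min at room temperature. Adding NADPH regeneration solution started a 1 h reaction, stopped with luciferin detection reagent and read by luminescence 20 min later.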

[14] = molecular target: Cytochrome P450 2C9 (Homo sapiens) (UniProt P11712); assay: Cytochrome P450 Family 2 Subfamily C Member 9 (CYP2C9) small molecule antagonists: luciferase reporter qHTS assay (AID 1671198); note: nearly all actives have a fitted effect of over 50% in size; note: potency is the fitted concentration of half-maximal effect
How it was run: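 Enzyme-substrate mix preincubated with compound 10 min at room temperature; reaction started with NADPH regeneration solution, 1 h 37C. Luminescent luciferin product read after 20 min detection reagent.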

[15] = molecular target: Cytochrome P450 1A2 (Homo sapiens) (UniProt P05177); assay: Cytochrome P450 Family 1 Subfamily A Member 2 (CYP1A2) small molecule antagonists: luciferase reporter qHTS assay (AID 1671199); note: nearly all actives have a fitted effect of over 50% in size; note: potency is the fitted concentration of half-maximal effect
How it was run: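 Compounds were incubated with CYP1A2 and a luminogenic proluciferin substrate for 10 min at room temperature before the reaction was started with NADPH regeneration solution. After 1 h, detection reagent was added and light output, proportional to CYP activity, was recorded.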

[16] = Caspase-3/7 induction in CHO-K1 cells by small molecules, qHTS cell viability counter screen (AID 1346979); note: nearly all actives have a fitted effect of over 35% in size; note: potency is the fitted concentration of half-maximal effect
How it was run: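 In the same wells as the caspase read, viability of compound-treated wild-type CHO-K1 cells was assessed using CellTiter-Fluor, added after 16hr at 37C and measured by fluorescence following 1hr further incubation.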

[17] = molecular target: Nuclear receptor subfamily 1 group I member 2 (Rattus norvegicus) (UniProt Q9R1A7); assay: Rat pregnane X receptor (rPXR) activation by small molecules, qHTS assay (AID 1346983); settings: rPXR luciferase reporter cells, One-Glo luminescence, 24 h; max activation: active compounds read high; note: nearly all actives have a fitted effect of over 20% in size
How it was run: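 Luminescent readout (One-Glo luciferase, 30 min room temperature) followed 24 hr compound treatment at 37 C of rPXR cells plated 2,000 per well and preincubated 5hr; qHTS format with compounds delivered in DMSO.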

[18] = molecular target: Nuclear receptor subfamily 1 group I member 2 (Homo sapiens) (UniProt O75469); assay: CYP3A4 induction through human pregnane X receptor (PXR) by small molecules, qHTS assay (AID 1346984); note: potency is the fitted concentration of half-maximal effect; nearly all actives have a fitted effect of over 40% in size
How it was run: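 Quantitative HTS in DPX-2 cells, i.e. HepG2 transfected with PXR response element and CYP3A4-promoter luciferase. Compounds in DMSO incubated 24hr at 37C; then P450-Glo CYP3A4 substrate, 3uM final, 3hr; One-Glo luminescence.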

[19] = molecular target: Nuclear receptor subfamily 1 group I member 2 (Homo sapiens) (UniProt O75469); assay: Human pregnane X receptor (PXR) activation by small molecules, qHTS assay (AID 1346985); note: potency is the fitted concentration of half-maximal effect; nearly all actives have a fitted effect of over 40% in size
How it was run: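 DPX-2 cells (HepG2 co-transfected with a PXR response element and a CYP3A4-promoter luciferase construct) were seeded at 2,000 per well, rested 5 hr at 37C, then exposed to DMSO-dissolved compounds for 24 hr. Activation was read as luciferase luminescence.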

Chain of Cytochrome P450 1A2 (Homo sapiens) (P05177 whole entry, looked up): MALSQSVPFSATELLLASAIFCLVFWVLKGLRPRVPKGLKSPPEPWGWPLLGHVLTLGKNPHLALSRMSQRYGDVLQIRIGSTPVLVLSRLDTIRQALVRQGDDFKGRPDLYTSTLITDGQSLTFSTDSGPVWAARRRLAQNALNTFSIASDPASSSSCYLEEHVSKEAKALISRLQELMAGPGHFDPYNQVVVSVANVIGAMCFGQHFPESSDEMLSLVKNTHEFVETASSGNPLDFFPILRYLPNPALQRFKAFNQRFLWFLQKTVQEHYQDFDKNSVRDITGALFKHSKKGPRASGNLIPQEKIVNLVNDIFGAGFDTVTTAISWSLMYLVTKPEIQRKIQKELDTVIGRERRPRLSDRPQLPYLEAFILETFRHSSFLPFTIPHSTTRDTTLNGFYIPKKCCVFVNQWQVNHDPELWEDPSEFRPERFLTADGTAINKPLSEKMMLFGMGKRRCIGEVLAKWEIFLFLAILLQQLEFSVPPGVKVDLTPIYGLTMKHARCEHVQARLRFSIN
Chain of Nuclear receptor subfamily 1 group I member 2 (Homo sapiens) (O75469 whole entry, looked up): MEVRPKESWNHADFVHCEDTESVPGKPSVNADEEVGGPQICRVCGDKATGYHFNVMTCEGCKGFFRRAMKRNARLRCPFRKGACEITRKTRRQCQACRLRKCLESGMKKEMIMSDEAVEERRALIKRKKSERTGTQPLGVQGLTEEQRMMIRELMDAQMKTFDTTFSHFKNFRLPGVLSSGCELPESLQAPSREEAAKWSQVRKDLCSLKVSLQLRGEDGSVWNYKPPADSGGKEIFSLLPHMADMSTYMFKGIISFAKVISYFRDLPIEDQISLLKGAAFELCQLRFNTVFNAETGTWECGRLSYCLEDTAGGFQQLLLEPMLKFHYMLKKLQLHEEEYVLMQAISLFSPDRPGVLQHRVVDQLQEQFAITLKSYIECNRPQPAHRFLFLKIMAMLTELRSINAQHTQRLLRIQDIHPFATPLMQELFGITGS
Chain of Cytochrome P450 2C19 (Homo sapiens) (P33261 whole entry, looked up): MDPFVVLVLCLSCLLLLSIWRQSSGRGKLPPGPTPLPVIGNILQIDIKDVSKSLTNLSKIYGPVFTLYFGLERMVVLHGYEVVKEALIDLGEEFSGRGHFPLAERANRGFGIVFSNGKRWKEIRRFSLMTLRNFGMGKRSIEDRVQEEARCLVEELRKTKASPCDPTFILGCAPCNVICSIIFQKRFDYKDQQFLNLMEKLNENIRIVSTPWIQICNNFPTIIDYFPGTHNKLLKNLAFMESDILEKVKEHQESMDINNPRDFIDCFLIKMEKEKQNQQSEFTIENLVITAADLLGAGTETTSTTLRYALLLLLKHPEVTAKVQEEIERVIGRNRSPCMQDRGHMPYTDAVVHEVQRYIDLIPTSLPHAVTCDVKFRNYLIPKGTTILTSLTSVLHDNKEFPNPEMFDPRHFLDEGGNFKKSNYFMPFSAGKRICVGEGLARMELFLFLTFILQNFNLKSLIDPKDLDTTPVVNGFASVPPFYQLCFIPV
Chain of Cytochrome P450 2D6 (Homo sapiens) (P10635 whole entry, looked up): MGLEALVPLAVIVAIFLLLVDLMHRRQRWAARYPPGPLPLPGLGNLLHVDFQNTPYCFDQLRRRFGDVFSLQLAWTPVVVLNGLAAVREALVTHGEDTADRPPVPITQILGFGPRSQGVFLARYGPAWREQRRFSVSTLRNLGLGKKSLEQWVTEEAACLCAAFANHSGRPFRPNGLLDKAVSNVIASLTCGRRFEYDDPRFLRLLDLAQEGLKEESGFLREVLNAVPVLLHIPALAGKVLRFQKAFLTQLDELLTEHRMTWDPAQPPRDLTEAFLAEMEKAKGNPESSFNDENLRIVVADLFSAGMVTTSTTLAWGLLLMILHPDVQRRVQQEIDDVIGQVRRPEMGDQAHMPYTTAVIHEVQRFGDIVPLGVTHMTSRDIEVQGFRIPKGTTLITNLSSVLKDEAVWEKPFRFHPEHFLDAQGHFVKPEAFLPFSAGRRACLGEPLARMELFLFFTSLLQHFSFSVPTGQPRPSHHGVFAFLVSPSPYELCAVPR
Chain of Cytochrome P450 2C9 (Homo sapiens) (P11712 whole entry, looked up): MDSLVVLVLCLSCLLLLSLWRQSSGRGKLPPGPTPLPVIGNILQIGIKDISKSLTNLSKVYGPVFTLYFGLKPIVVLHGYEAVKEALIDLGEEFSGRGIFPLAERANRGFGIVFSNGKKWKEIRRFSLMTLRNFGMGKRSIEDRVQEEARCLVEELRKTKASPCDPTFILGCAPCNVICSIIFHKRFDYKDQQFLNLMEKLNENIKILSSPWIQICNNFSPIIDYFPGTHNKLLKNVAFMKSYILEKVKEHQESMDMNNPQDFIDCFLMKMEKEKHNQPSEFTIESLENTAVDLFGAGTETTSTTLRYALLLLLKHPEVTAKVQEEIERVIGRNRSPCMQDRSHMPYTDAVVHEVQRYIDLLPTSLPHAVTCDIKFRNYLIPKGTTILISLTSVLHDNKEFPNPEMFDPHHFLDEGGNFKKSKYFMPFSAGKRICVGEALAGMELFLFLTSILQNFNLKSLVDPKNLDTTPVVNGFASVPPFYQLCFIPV
Chain of Cytochrome P450 3A4 (Homo sapiens) (P08684 whole entry, looked up): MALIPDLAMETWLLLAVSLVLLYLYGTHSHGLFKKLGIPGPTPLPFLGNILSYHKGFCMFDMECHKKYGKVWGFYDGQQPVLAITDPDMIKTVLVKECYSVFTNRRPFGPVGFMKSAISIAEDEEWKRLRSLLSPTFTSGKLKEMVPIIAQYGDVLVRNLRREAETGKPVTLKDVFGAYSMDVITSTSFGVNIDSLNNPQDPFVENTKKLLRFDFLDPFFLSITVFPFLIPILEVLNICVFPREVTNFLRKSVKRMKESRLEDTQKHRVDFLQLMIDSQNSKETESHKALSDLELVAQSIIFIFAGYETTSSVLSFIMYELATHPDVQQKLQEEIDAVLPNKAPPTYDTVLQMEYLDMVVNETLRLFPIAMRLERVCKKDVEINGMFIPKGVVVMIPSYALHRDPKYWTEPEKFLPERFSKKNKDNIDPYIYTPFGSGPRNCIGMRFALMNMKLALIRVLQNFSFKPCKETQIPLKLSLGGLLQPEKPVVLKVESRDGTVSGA
Chain of Acetylcholinesterase (Homo sapiens) (P22303 whole entry, looked up): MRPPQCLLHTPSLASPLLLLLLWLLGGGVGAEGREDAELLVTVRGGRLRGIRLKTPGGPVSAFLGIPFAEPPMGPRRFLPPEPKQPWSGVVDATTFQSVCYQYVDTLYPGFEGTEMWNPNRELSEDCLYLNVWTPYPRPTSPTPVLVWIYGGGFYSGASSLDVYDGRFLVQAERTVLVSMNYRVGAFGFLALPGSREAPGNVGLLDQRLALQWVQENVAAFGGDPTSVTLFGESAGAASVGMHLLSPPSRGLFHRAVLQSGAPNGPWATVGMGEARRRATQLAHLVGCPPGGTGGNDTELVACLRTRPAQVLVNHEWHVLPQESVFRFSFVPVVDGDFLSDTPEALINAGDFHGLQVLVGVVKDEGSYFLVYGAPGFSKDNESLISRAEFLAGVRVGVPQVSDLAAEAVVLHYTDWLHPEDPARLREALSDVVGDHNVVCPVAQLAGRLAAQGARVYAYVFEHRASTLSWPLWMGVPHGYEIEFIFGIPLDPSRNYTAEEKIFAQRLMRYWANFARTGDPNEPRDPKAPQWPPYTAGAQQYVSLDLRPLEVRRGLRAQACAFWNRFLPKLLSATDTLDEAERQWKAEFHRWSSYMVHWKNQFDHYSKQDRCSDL
Chain of Voltage-gated inwardly rectifying potassium channel KCNH2 (Homo sapiens) (Q12809 whole entry, looked up): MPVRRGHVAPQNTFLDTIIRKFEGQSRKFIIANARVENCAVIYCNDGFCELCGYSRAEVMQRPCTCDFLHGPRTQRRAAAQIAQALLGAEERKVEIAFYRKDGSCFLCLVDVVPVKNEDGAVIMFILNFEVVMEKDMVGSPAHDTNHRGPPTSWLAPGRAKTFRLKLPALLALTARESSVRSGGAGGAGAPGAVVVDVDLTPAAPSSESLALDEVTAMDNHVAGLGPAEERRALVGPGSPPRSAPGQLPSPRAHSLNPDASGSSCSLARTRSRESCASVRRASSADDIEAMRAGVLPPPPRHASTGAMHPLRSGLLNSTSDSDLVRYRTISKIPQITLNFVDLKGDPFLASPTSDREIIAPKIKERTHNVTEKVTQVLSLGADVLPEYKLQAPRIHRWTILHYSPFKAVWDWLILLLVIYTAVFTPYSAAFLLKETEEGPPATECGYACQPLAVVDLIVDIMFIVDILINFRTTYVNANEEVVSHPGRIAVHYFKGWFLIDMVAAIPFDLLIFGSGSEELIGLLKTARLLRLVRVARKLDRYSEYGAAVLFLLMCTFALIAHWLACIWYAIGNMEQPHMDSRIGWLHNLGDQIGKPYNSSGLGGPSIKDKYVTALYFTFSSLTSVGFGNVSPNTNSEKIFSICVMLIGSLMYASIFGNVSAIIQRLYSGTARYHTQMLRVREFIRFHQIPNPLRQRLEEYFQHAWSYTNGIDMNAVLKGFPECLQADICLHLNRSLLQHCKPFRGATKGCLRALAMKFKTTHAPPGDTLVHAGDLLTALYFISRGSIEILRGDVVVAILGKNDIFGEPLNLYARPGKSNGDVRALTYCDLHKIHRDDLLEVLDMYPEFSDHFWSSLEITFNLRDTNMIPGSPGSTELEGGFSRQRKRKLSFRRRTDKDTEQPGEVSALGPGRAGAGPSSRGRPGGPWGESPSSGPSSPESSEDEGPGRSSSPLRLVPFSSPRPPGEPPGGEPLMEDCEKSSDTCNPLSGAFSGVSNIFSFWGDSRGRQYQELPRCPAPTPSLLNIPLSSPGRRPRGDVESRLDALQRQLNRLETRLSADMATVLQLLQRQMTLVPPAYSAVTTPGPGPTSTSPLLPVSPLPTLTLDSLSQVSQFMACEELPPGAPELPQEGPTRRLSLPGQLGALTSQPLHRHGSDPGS

Row | Structure (SMILES) | Potency [1] | Potency [2] | Potency [3] | Potency [4] | Potency [5] | Potency [6] | Potency [7] | Potency [8] | Potency [9] | Potency [10] | Potency [11] | Potency [12] | Potency [13] | Potency [14] | Potency [15] | Potency [16] | max activation [17] [%] | Potency [18] | Potency [19]
1 | O=NN1CCNCC1 | inactive | inactive | inactive | inactive | inactive | inactive | inactive | inactive | inactive | 44.3 µM (active) | inactive | inactive | – | – | – | – | – | – | –
2 | COP(=O)(OC)O/C(=C/Cl)c1cc(Cl)c(Cl)cc1Cl | inactive | inactive | inactive | inactive | 72.4 µM (active) | 42.2 µM (active) | inactive | – | inactive | 5.31 µM (active) | inactive | inactive | 33.5 µM (active) | 23.7 µM (active) | 2.66 µM (active) | – | – | – | –
3 | Cc1ccc(-c2c(Cl)nc(C#N)n2S(=O)(=O)N(C)C)cc1 | 43.2 µM (active) | inactive | inactive | – | – | inactive | inactive | inactive | inactive | 79.6 µM (active) | inactive | inactive | inactive | 11.2 µM (active) | 22.4 µM (active) | – | – | – | –
4 | ClCc1ccccc1 | inactive | inactive | – | – | 60.8 µM (active) | – | – | inactive | inactive | – | inactive | inactive | – | inactive | inactive | inactive | – | – | –
5 | O=C(CCl)c1ccc(Cl)cc1Cl | inactive | inactive | – | inactive | – | inactive | inactive | inactive | inactive | 17.8 µM (active) and 9.77 µM (active) | inactive | inactive | 39.8 µM (active) and 38.9 µM (active) | 12.6 µM (active) and 17.4 µM (active) | 35.4 µM (active) and 12.9 µM (active) | 68.2 µM (active) and 26.6 µM (active) | – | – | –
6 | CO/C=C(/C(=O)OC)c1ccccc1COc1cccc(C(F)(F)F)n1 | 1.93 µM (active) | inactive | – | – | 34.3 µM (active) | inactive | – | inactive | inactive | 0.709 µM (active) | inactive | inactive | 39.9 µM (active) | 39.9 µM (active) | 35.5 µM (active) | 0.385 µM (active) | – | – | –
7 | O=Cc1ccc(Cl)cc1Cl | inactive | inactive | – | inactive | inactive | – | inactive | – | inactive | inactive | inactive | inactive | inactive | inactive | inactive | inactive | – | – | –
8 | Cc1ccccc1C(=O)Nc1cccc(OC(C)C)c1 | inactive | inactive | inactive | inactive | – | inactive | inactive | inactive | inactive | 7.96 µM (active) | inactive | inactive | inactive | 22.4 µM (active) | 5.64 µM (active) | – | – | – | –
9 | CCC(COC(=O)c1cc(OC)c(OC)c(OC)c1)(c1ccccc1)N(C)C (centres undefined) | inactive | inactive | inactive | inactive | – | – | inactive | – | inactive | 24.5 µM (active) | – | – | 0.55 µM (active) | 15.5 µM (active) | inactive | – | -1.12 | 15.8 µM (active) | 25.1 µM (active)
10 | OC(c1ccc(Cl)cc1)(c1ccc(Cl)cc1)c1cccnc1 | – | inactive | inactive | inactive | 61.1 µM (active) | inactive | – | inactive | inactive | 0.0796 µM (active) | 34.7 µM (active) | 2.24 µM (active) | 11.2 µM (active) | 0.448 µM (active) | 35.6 µM (active) | 61.1 µM (active) | – | – | –
11 | NS(=O)(=O)C(F)(F)C(F)(F)C(F)(F)C(F)(F)C(F)(F)C(F)(F)C(F)(F)C(F)(F)F | – | inactive | inactive | inactive | – | inactive | inactive | inactive | inactive | – | inactive | inactive | inactive | 0.633 µM (active) | inactive | inactive | – | – | –
12 | CCCCN(N=O)C(=N)N[N+](=O)[O-] | – | inactive | – | – | inactive | inactive | inactive | – | inactive | inactive | inactive | – | – | inactive | 40.8 µM (active) | 62.4 µM (active) | – | – | –
13 | COP(=S)(OC)Oc1cc(Cl)c(I)cc1Cl | – | inactive | – | inactive | – | inactive | – | – | inactive | 2.24 µM (active) | – | 20 µM (active) | inactive | 3.99 µM (active) | 12.6 µM (active) | inactive | – | – | –
14 | CN(C)c1ccc(N(C)C)cc1 | – | inactive | – | inactive | – | 40 µM (active) | – | 40 µM (active) | inactive | 7.99 µM (active) | inactive | 35.7 µM (active) | 20.1 µM (active) | 20.1 µM (active) | 40 µM (active) | – | – | – | –
